From article PMC5540273 (PLoS ONE, 2017) come the findings set out here.

Among the test systems are BLK; BMPR1A; BMPR1B; BMPR2; BMX; BRAF; BRSK1; BRSK2; BTK; BUB1; CAMK1B; CAMK1D; CAMK1G; CAMK1; CAMK2A; CAMK2B; CAMK2D; CAMK2G; CAMK4.
Conditions in all cases: concentration: 1 μM, replicates: in singlicate; n = 1
In another test the test system is T1, BRK.
T1 construct: gene PTK6
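Further: KINOMEscan kinase panel screen.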

For the compound `COc1cc2c(cc1OC[C@@H](O)CO)ncc1c3ccc(C#N)cc3[nH]c21`, the “%Inh” value is listed as 24% in the test with BLK; 5% in the test on BMPR1A; 0% in the test on BMPR1B; 0% with BMPR2; 0% with BMX; 0% in the test with BRAF. The “%Inh” value in the test with BRK was 0%; in the test on BRSK1 it was 0%; in the test with BRSK2, 0%; in the test on BTK it was 0%; in the test with BUB1, 94.3%; with CAMK1B, 27%. For the same compound, the “%Inh” value turned out to be 0% in the test with CAMK1D; 0% in the test with CAMK1G; 0% in the test on CAMK1; 89% in the test with CAMK2A; 61% in the test with CAMK2B; 84% in the test with CAMK2D. Besides, the entries for the “%Inh” value in the test with CAMK2G and in the test with CAMK4 were 61% and 0%, respectively.

Regarding `CN(C1=C(c2ccccc2)C(=O)NC1=O)c1ccccc1` [SB-334860], the “%Inh” value with BLK is 0%; in the test with BMPR1A it was 0%; in the test with BMPR1B, 0%; in the test on BMPR2, 0%; with BMX it was 13%; with BRAF, 0%. The “%Inh” value was 2% with BRK; 0% in the test on BRSK1; 0% with BRSK2; 0% in the test on BTK; 0% in the test on BUB1; 34% in the test on CAMK1B. Besides, the “%Inh” value in the test with CAMK1D was 3%; in the test on CAMK1G, 0%; in the test with CAMK1 it was 6%; with CAMK2A, 7%; in the test with CAMK2B it was 11%; with CAMK2D, 1%. For the same compound, the “%Inh” value came out at 3% in the test on CAMK2G and 0% in the test with CAMK4.

For `Cl.Oc1cccc(Nc2ccnc3cc(-c4ccncc4)ccc23)c1` [GW494601], the “%Inh” value in the test on BLK is on record as 99.1%; with BMPR1A it was 84%; in the test with BMPR1B it was 99.9%; in the test with BMPR2 it was 30%; in the test with BMX, 28%; with BRAF, 76%. Moreover, the “%Inh” value is 90% in the test with BRK; 14% in the test with BRSK1; 4% in the test on BRSK2; 46% with BTK; 81% in the test on BUB1; 5% with CAMK1B. In addition, the “%Inh” value is listed as 5% in the test with CAMK1D; 0% in the test with CAMK1G; 35% in the test with CAMK1; 0% with CAMK2A; 0% in the test with CAMK2B; 6% in the test on CAMK2D. Further, the “%Inh” value with CAMK2G is 29%; in the test with CAMK4, 0%.

As for `Fc1ccc(-c2nn3c(OCC(F)(F)F)cccc3c2-c2ccncc2)cc1` [GW514784], the “%Inh” value turned out to be 43% with BLK; 0% in the test on BMPR1A; 0% in the test on BMPR1B; 1% in the test with BMPR2; 2% in the test on BMX; 44% with BRAF. Further, the “%Inh” value with BRK worked out at 1%; with BRSK1, 0%; in the test with BRSK2, 0%; with BTK, 31%; with BUB1, 99%; in the test with CAMK1B, 0%. The “%Inh” value amounted to 7% in the test on CAMK1D; 0% with CAMK1G; 0% in the test on CAMK1; 0% in the test on CAMK2A; 0% in the test with CAMK2B; 0% in the test with CAMK2D. Besides, the results for the “%Inh” value with CAMK2G and in the test on CAMK4 were 22% and 0%, respectively.

For `O=c1cc(N2CCOCC2)nc2n(Cc3cccc(C(F)(F)F)c3)ccn12` [GSK2297543], the “%Inh” value is 16% with BLK; 0% with BMPR1A; 0% with BMPR1B; 0% in the test on BMPR2; 20% in the test on BMX; 0% with BRAF. In addition, the “%Inh” value is on record as 2% with BRK; 0% with BRSK1; 7% in the test with BRSK2; 0% in the test on BTK; 13% with BUB1; 36% in the test on CAMK1B. Further, the “%Inh” value was determined as 6% in the test on CAMK1D; 0% in the test with CAMK1G; 4% with CAMK1; 0% in the test with CAMK2A; 0% in the test with CAMK2B; 0% in the test with CAMK2D. Moreover, the “%Inh” value in the test with CAMK2G amounted to 4%; in the test with CAMK4, 0%.

Take `C[C@@H](Oc1cc(-n2cnc3ccc(NC(=O)NC(C)(C)C)cc32)sc1C(N)=O)c1ccccc1Cl` [GSK346294]: the “%Inh” value is listed as 0% in the test on BLK; 0% in the test with BMPR1A; 0% in the test with BMPR1B; 5% in the test with BMPR2; 22% in the test with BMX; 0% with BRAF. Also, the “%Inh” value worked out at 17% with BRK; 10% with BRSK1; 15% in the test on BRSK2; 6% in the test on BTK; 35% in the test with BUB1; 32% in the test on CAMK1B. Also, the “%Inh” value in the test with CAMK1D was 19%; with CAMK1G, 2%; in the test on CAMK1, 11%; in the test on CAMK2A, 9%; with CAMK2B it was 0%; in the test with CAMK2D it was 18%. For the same compound, the entries for the “%Inh” value in the test with CAMK2G and in the test on CAMK4 were 23% and 3%, respectively.

For `CC(C)Oc1ccc2c(-c3ccnc(Nc4ccc(N5CCN(C)CC5)cc4)n3)cnn2n1` [GW696155], the “%Inh” value was 23% with BLK; 0% in the test with BMPR1A; 90.5% in the test with BMPR1B; 19% with BMPR2; 4% with BMX; 43% with BRAF. Besides, the “%Inh” value with BRK is listed as 6%; in the test on BRSK1, 0%; with BRSK2, 0%; with BTK, 20%; in the test on BUB1, 99.4%; in the test with CAMK1B it was 96.3%. Moreover, the “%Inh” value in the test with CAMK1D stood at 97.8%; in the test with CAMK1G, 56%; with CAMK1 it was 71%; with CAMK2A it was 44%; in the test on CAMK2B it was 31%; with CAMK2D it was 54%. The “%Inh” value with CAMK2G turned out to be 48%; in the test on CAMK4 it was 0%.

On to `CCc1ccnc(/C=C/c2n[nH]c3cc(Sc4ccccc4C(=O)NC)ccc23)c1`, for which the “%Inh” value in the test on BLK came out at 17%; with BMPR1A, 0%; with BMPR1B, 0%; with BMPR2, 17%; with BMX it was 0%; in the test on BRAF, 4%. For the same compound, the “%Inh” value with BRK was 0%; in the test with BRSK1, 27%; in the test with BRSK2 it was 17%; in the test with BTK, 0%; with BUB1, 49%; with CAMK1B it was 8%. Moreover, the “%Inh” value with CAMK1D is recorded as 0%; with CAMK1G, 2%; in the test with CAMK1 it was 0%; in the test with CAMK2A, 4%; in the test on CAMK2B it was 0%; with CAMK2D it was 9%. Besides, the “%Inh” value with CAMK2G was determined as 18%; in the test with CAMK4, 0%.

As to `CC(=O)Nc1ccc(COc2ccc(Nc3ccnc4cc(-c5ccccn5)ccc34)cc2)cc1.Cl` [GW440148], the “%Inh” value in the test with BLK was determined as 53%; in the test with BMPR1A, 0%; with BMPR1B, 0%; in the test on BMPR2, 1%; in the test on BMX, 17%; in the test on BRAF, 0%. Also, the “%Inh” value in the test with BRK is 57%; in the test on BRSK1, 0%; with BRSK2 it was 0%; with BTK, 0%; with BUB1 it was 5%; in the test on CAMK1B, 23%. Further, the “%Inh” value is 10% with CAMK1D; 7% with CAMK1G; 20% with CAMK1; 0% in the test with CAMK2A; 0% with CAMK2B; 18% in the test with CAMK2D. The entries for the “%Inh” value with CAMK2G and in the test with CAMK4 were 21% and 0%, respectively.

For the compound `O=C(NCCNc1ccnc(Nc2ccc(F)cc2)n1)c1cc2ccccc2s1` [GSK1379874], the “%Inh” value came to 23% in the test on BLK; 0% with BMPR1A; 0% in the test with BMPR1B; 15% with BMPR2; 1% with BMX; 0% in the test on BRAF. Moreover, the “%Inh” value in the test with BRK worked out at 29%; in the test on BRSK1, 0%; in the test with BRSK2, 0%; with BTK it was 0%; in the test with BUB1, 49%; with CAMK1B, 0%. The “%Inh” value turned out to be 1% with CAMK1D; 0% in the test on CAMK1G; 1% in the test with CAMK1; 0% in the test on CAMK2A; 0% with CAMK2B; 7% with CAMK2D. Further, the “%Inh” value stood at 18% with CAMK2G and 0% with CAMK4.

`Cc1nnc(-c2ccc3ncc(-c4ccc(S(C)=O)cc4)n3c2)o1` (stereo not shown): the “%Inh” value was 0% in the test on BLK; 9% in the test with BMPR1A; 16% in the test on BMPR1B; 18% in the test on BMPR2; 0% in the test on BMX; 62% in the test on BRAF. Besides, the “%Inh” value is on record as 14% with BRK; 14% in the test with BRSK1; 0% in the test with BRSK2; 24% with BTK; 16% in the test with BUB1; 6% in the test with CAMK1B. Moreover, the “%Inh” value is recorded as 0% with CAMK1D; 26% in the test with CAMK1G; 0% with CAMK1; 0% in the test with CAMK2A; 0% with CAMK2B; 25% with CAMK2D. For the same compound, the “%Inh” value in the test with CAMK2G amounted to 27%; in the test with CAMK4 it was 0%.
